Compound activity from PubChem.
SUMO Mot1 rescue = SUMOylation pathway inhibition by Mot1-301 growth rescue | S. cerevisiae Mot1-301 growth rescue, ATP luminescence, 38.5C; percent above DMSO median, 100 means doubled | growth rescue, % at 18.8 µM | 320,000 compounds, 1% hits | AID 2716;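 active means every valid replicate shows activation above 250% relative to neutral control wells; inactive means the rest, any valid replicate at or below 250%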
MsrA inh = bovine MsrA inhibition. purified bovine MsrA, absorbance read-out. inhibition, % at 15.5 µM. 360,000 compounds, 0.75% hits. AID 651718; in the data active means inhibition above about 4.5%
bovine MsrA act = activates bovine MsrA enzyme. AID 602163. purified bovine MsrA, absorbance read-out. activation, % at 10.6 µM. 360,000 compounds, 0.3% hits; in the data active means activation above about 7.5%
PKA-R1A activ = activators of PKA-R1A complex; P00514+P68181; PKA-R1A dissociation, Cy5-IP20 fluorescence polarization; scaled: DMSO 0%, 113 µM cGMP 100%; activation, % at 11.4 µM; 340,000 compounds, 0.083% hits; AID 504707;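 active means percent activation above the mean of all tested compounds plus 3 SD, cut at about 19% in these data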;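 further: higher means more PKAc released from R1A so a rise in polarization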
PKA-R2B activ = activators of human PKA-R2B complex. PKA-R2B holoenzyme dissociation, Cy5-IP20 fluorescence polarization; R2B truncated from residue 108, S112A mutant; 0% DMSO only, 100% 113 µM cGMP. activation, % at 11.4 µM. 340,000 compounds, 0.079% hits. AID 504700;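 active means activation above a cutoff set at the mean over all compounds plus 3 SD, cut at about 18% in these data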;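 further: higher means more holoenzyme dissociation and a rise in polarization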
Target sequence (P31323 whole entry, looked up, other chains not shown, the tested form may be a part): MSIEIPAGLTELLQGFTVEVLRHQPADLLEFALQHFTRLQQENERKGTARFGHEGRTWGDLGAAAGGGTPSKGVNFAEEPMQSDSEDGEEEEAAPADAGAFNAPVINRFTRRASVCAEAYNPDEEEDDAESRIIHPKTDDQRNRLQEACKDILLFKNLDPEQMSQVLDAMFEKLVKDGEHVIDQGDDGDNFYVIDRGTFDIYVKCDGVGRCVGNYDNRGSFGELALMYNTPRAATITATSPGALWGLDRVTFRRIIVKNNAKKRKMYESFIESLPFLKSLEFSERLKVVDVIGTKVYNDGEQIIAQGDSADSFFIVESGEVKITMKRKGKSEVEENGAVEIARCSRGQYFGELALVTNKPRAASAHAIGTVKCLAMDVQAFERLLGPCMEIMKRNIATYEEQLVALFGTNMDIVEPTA
Yeast Mot1 SUMO = inhibits SUMO pathway, affecting Mot1-301 yeast growth; S. cerevisiae Mot1-301 galactose growth, ATP luminescence, 24 h; -100 = growth of slx-deleted rescue strain; growth activity, percent, % at 42 µM; AID 493004; 2,300 tested, under 10 active; shares compounds with SUMO Mot1 rescue;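 active means Signal drops as the depositor expects, and the fitted half-maximal dose is no more than ten times the top valid tested dose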;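 further: more negative values mean stronger growth rescue toward the control strain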
Hits are given with their value; n = inactive; x = not tested or not shown; + = active, no number; ! = not active in a repeat. An excerpt weighted towards active compounds, which were near 2% of everything screened.

SMILES | SUMO Mot1 rescue | MsrA inh | bovine MsrA act | PKA-R1A activ | PKA-R2B activ | Yeast Mot1 SUMO
O=C(c1cc(-c2ccc(Cl)cc2Cl)on1)N1CCCC1 | n | n | n | n | n | x
OC(c1ccccc1)(C1CCCCC1)C(CN1CCOCC1)c1ccccc1 (stereo unspecified) | 459.8 | n | n | n | n | n
CC1(C)c2[nH]c3ccccc3c2C[C@H]2C(=O)N(Cc3cccc(F)c3)C(=O)N21 | 448 | n | n | n | n | n
CN(C)C(=S)Oc1ccccc1C1SCCS1 | x | n | n | n | n | x
COc1ccc(C(O)C2c3c(cc4c(c3OC)OCO4)CCN2C)c(CO)c1OC (stereo unspecified) | x | n | n | x | x | x
COC(=O)c1c(C)cc(O)c(C=O)c1O | 566.7 | x | n | n | n | n
C=CCn1c(CCC)nc2ccccc21 | 633.7 | n | n | n | n | n
CCOCCCNC(=O)C(c1ccc(C)cc1)N(Cc1cccs1)C(=O)c1ccccn1 (stereo unspecified) | n | n | n | n | n | x
CC1CCCN(c2cccc3c2S(=O)(=O)N(Cc2cccc(Cl)c2)[C@@H](C)[C@H](c2ccccc2)O3)C1 (stereo partly specified) | x | n | x | x | x | x
CCOC(=O)C1C(=O)NC(SCC(=O)Nc2nccs2)=C(C#N)C1c1ccccc1OCC (stereo unspecified) | 633.0 | x | n | n | n | n
COc1ccc2c(c1)c(CC(=O)OCC(N)=O)c(C)n2C(=O)c1ccc(Cl)cc1 | 674 | n | n | n | n | n
CCN(CC)CCCn1c(=S)[nH]c2ccc(Cl)cc2c1=O | 631.3 | n | n | n | n | n
Cc1cc(NC(=O)COC(=O)C2CC(=O)N(c3ccc(Br)cc3)C2)no1 (stereo unspecified) | n | n | n | n | n | x
C[C@H]1CN([C@@H](C)CO)C(=O)CCCn2cc(nn2)CO[C@@H]1CN(C)C(=O)c1ccc2ccn(C)c2c1 | x | n | x | x | x | x
C=CCc1ccc(OCCOCCN(C)C)c(OC)c1 | n | n | n | n | n | x
O=C(Nc1ccc([N+](=O)[O-])cn1)C1CC1 | 572.7 | n | n | n | n | n
c1ccc(-c2cc3cc4c(cc3cn2)OCO4)cc1 | 528 | n | n | n | n | n
CN1/C(=C\C(=O)COC(=O)c2ccc([N+](=O)[O-])o2)C(C)(C)c2ccccc21 | 428 | n | n | n | n | n
Cc1ccc(N(C(C)C(=O)O)S(=O)(=O)c2c(C)n[nH]c2C)cc1 (stereo unspecified) | 530.7 | n | n | n | n | n
O=C(CCn1cnnn1)Nc1ccc(Cl)cc1Cl | 721 | n | n | n | n | n
CCNC(=O)COc1ccc(S(=O)(=O)Nc2ccccc2)cc1 | 798.3 | x | n | n | n | n
CCOC(=O)C1=CCN(S(=O)(=O)c2cccc(Cl)c2)C1c1ccc(Cl)c(Cl)c1 (stereo unspecified) | x | n | x | x | x | x
OC(c1ccccc1)(c1ccccc1)C1CCN(CCCOc2ccccn2)CC1 | x | n | x | x | x | x
COc1ccccc1-c1nnc(SCC(=O)NC2CCS(=O)(=O)C2)n1N (stereo unspecified) | + | n | n | n | n | n
COc1cc(NC(=O)c2cccc3c(-c4cnn(C)c4)coc23)cc(OC)c1OC | x | n | n | x | x | x
SMILES | SUMO Mot1 rescue | MsrA inh | bovine MsrA act | PKA-R1A activ | PKA-R2B activ | Yeast Mot1 SUMO
COc1cccc(C2C(C(C)=O)=C(O)C(=O)N2CCc2c[nH]c3ccccc23)c1 (stereo unspecified) | 603.7 | n | n | n | n | n
CCCC1=[N+](CC)CCn2c(C)ccc21 | n | n | n | n | n | x
CCN(CC)CC(=O)Nc1ccc(Oc2ccc(NC(=O)CN(CC)CC)cc2)cc1 | 371 | n | n | x | x | n
C[C@@H]1ON(C)[C@H]2C[C@H]3c4[nH]c5cccc(-c6cccc(F)c6)c5c4CCN3C(=O)[C@@H]12 | x | n | x | x | x | x
O=C(CCS(=O)(=O)c1ccc(Br)cc1)Nc1ccc2c(c1)OCO2 | n | n | n | n | n | x
CCSc1nc2ccccc2c(=O)n1C1CCOC(C)(C)C1 (stereo unspecified) | 545 | n | n | n | n | n
CC(=O)NN1C(=O)/C(=C2/Sc3ccccc3N2C)SC1=S | n | n | n | n | n | x
CCOC(=O)C1C(=O)NC(SCC(=O)OC)=C(C#N)C1c1ccccc1OCC (stereo unspecified) | n | x | n | n | n | x
CN(CC(=O)Nc1sccc1C#N)S(=O)(=O)c1ccc(F)cc1 | x | n | n | n | n | x
CN(C/C=C/c1ccccc1[N+](=O)[O-])Cc1ccccc1 | 372 | n | n | n | n | n
COC(=O)C(NC(C)=O)(Nc1nc2ccc(C)cc2s1)C(F)(F)F (stereo unspecified) | n | n | n | n | n | x
COc1cccc(CN(C)C(=O)C2CCC(=O)N(Cc3cccc(F)c3)C2)c1 (stereo unspecified) | 722 | n | n | n | n | n
c1ccc(CNc2ncnc3sc4c(c23)CCC4)nc1 | 818 | n | n | n | n | n
O=S(=O)(NCC1CCCO1)c1cc(Cl)ccc1Cl (stereo unspecified) | n | n | n | n | n | x
CCOc1ccc(C(=O)NNC2CC(=O)N(CCc3ccccc3)C2=O)cc1OC (stereo unspecified) | 737 | n | n | n | n | n
CC(C)NC(=O)C1(C)CN(S(C)(=O)=O)CC(=O)N1CCOc1ccccc1 (stereo unspecified) | x | n | x | x | x | x
CCOC(=O)N[C@H](C(=O)N1CCC[C@H]1C(=O)NC1CCCC1)c1ccccc1 | x | n | x | x | x | x
Cc1ccc(C)c(NC(=S)NC(=O)c2cncc(Br)c2)c1 | 571.4 | n | n | x | x | n
Cc1ccccc1C(=O)NCCCc1ccccc1 | n | n | n | n | n | x
CCc1ccc(N2C=C(C(=O)OC)C(c3cccc4ccccc34)C(C#N)=C2N)cc1 (stereo unspecified) | x | n | x | x | x | x
COc1ccc(SC[C@H](C)CN2CC[C@H](C(C)(C)C)CCC2=O)cc1 | n | n | n | n | n | x
CC(c1nc2ccccc2c(=O)[nH]1)N1CCN(S(=O)(=O)c2ccc(F)c(Cl)c2)CC1 (stereo unspecified) | x | n | n | n | n | x
CCCCCCCCC(c1nc2ccccc2[nH]1)N1CCN=C(c2ccccc2)C1=O (stereo unspecified) | x | n | n | x | x | x
CCN(CC)C(=O)c1sc(NC(=O)c2ccc3c(c2)OCO3)c(C#N)c1C | n | n | n | n | n | x
CCOC(=O)Cc1csc(NC(=O)NC2(C(F)(F)F)Oc3ccccc3O2)n1 | 770.2 | n | n | n | n | n
O=C(CC(CC(=O)c1ccccc1)c1ccccc1)c1ccccc1 | n | n | n | n | n | x
CCOC1=C2[C@@H](CN(S(=O)(=O)c3ccc(C)cc3)[C@H]2c2ccccc2F)[C@H]2C(=O)N(c3ccccc3)C(=O)[C@H]2C1 | x | n | n | x | x | x
Nc1ccc(C2(c3ccc(N)cc3)OC(=O)c3ccccc32)cc1 | 497.4 | n | n | n | n | n
